From PubChem BioAssay (NCI)
This is part of a sample that, as a whole, favours compounds with a hit. Of some 83,000 tested, about 20% had one in any assay.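 Single-concentration screen, 48 h exposure, 96-well plates. Endpoint: percent growth. Below 10 = active.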 Activity calls are given as the source filed them.

System: SNB-75 CNS
Assay: NCI-60 one-dose screen, 48 h (100 = growth as untreated, 0 = no growth, -100 = all killed)
Conditions: 10 µM
Procedure: Growth inhibition of the SNB-75 human tumor cell line is measured as a screen for anti-cancer activity. Cells are grown in 96 well plates and exposed to the test compound for 48 hours. Compounds are tested at a single concentration, which is 10^-5 M for most compounds. The reported endpoint is percent growth (GI% or GIPRCNT), where numbers from 0 - 100% represent growth inhibition, and numbers from -100% - 0 represent cell death. For example, a value of 40 represents 60% growth inhibition. A value of 0 means no net growth occurred over the course of the experiment. A value of -40 indicates 40% of cells at the beginning of the experiment died by the end of the experiment. A value of -100 means all cells are dead at the end of the experiment.
NCI-60 Human Tumor Cell Lines Screen was performed using the standard one-dose NCI protocol, which is described in more detail at https://dtp.cancer.gov/discovery_development/nci-60/default.htm.
Compounds with GIPRCNT values below 10 were considered active. Activity score was based on GIPRCNT using the following formula: […]
Score is 0 for GIPRCNT values of 100 or above, 50 for GIPRCNT values of 0, and 100 for GIPRCNT values of -100.

**Q.** With `O=C(CCl)N1c2ccccc2Sc2ccc3ccccc3c21` as the compound, how does the growth read?
**A.** Its growth is 3.3% (active).

**Q.** With `Cn1c([N+](=O)[O-])cnc1/C=C1\Oc2ccc(Br)cc2C1=O` as the compound, how does the growth read?
**A.** The growth was 8.51% (active).

**Q.** With `COc1ccc(NC(=O)c2sc3nc4c(cc3c2N)C(O)CCC4)cc1` (stereo not given) as the compound, how does the growth read?
**A.** Its growth is 110% (inactive).

**Q.** For `CCN(Cc1ccccc1)C1CCN(Cc2cc(Br)ccc2O)CC1`, which growth is on record?
**A.** Its growth is 49.2% (inactive).

**Q.** `FC(F)(F)c1ccc(-c2ncc(-c3ccc(C(F)(F)F)cc3)c(NCc3cc(C(F)(F)F)cc(C(F)(F)F)c3)n2)cc1` was tested. Which growth did it give?
**A.** Its growth is 72.4% (inactive).

**Q.** Which growth does the source give for `Cc1cccc2c(Nc3ccc(NS(C)(=O)=O)cc3)c3ccc([N+](=O)[O-])cc3nc12` here?
**A.** The growth was 19.7% (inactive).

**Q.** Which growth does the source give for `Cc1ccc2c(c1)-c1cc(C)nn1-c1ccc(C#N)cc1O2` here?
**A.** The growth was 48.8% (inactive).

**Q.** How did the growth turn out when `COc1cc(-c2nc3cc(Cl)c(Cl)cc3[nH]2)ccc1OCC(=O)NN` was run?
**A.** The growth was 106% (inactive).

**Q.** `COc1cc(-c2nc3ccccc3[nH]2)ccc1OCc1nnc(-c2ccc(Br)cc2)o1` was tested. Which growth did it give?
**A.** The growth was 104% (inactive).

**Q.** `O=c1oc2c3ccc4cnccc4c3[nH]c2c2ccccc12` was tested. Which growth did it give?
**A.** Its growth is 14.1% (inactive).

**Q.** Which growth does the source give for `Cc1cc(C(C)(C)CC(C)(C)C)ccc1OCCOCC[N+](C)(C)Cc1ccccc1` here?
**A.** Its growth is -63.4% (active).

**Q.** With `COc1cc(C2C=C(c3ccc(Cl)cc3)N=C3SC(C)=CN32)cc(OC)c1OC` (stereo not given) as the compound, how does the growth read?
**A.** Its growth is 81.8% (inactive).

**Q.** `CCCCC(=O)N(c1ccc(Nc2c3ccccc3nc3cc([N+](=O)[O-])ccc23)cc1)S(C)(=O)=O` was tested. Which growth did it give?
**A.** The growth was 66.1% (inactive).

**Q.** Which growth does the source give for `CC1(C)CC(OCCCC[P+](c2ccccc2)(c2ccccc2)c2ccccc2)CC(C)(C)N1O` here?
**A.** The growth was -3.17% (active).

**Q.** For `Cc1nn2c(/C=C3/C(=O)Nc4ccc(Cl)cc43)c(-c3ccccc3)nc2s1`, which growth is on record?
**A.** The growth was -35.4% (active).

**Q.** With `Cc1ncc([N+](=O)[O-])n1CCOc1ccc(C(=O)/C=C/c2ccc(C(F)(F)F)cc2)cc1` as the compound, how does the growth read?
**A.** Its growth is 60.1% (inactive).

**Q.** `Cc1cn(C(=O)/C(Cl)=C(/Cl)C(=O)O)c2ccccc12` was tested. Which growth did it give?
**A.** The growth was 73% (inactive).

**Q.** How did the growth turn out when `COc1ccc(C(=O)n2nc(CC(=O)NCc3ccccc3)nc2N)cc1` was run?
**A.** Its growth is 92.9% (inactive).

**Q.** For `CCNC(=S)NN`, which growth is on record?
**A.** The growth was 77% (inactive).

**Q.** For `COc1cc(C2c3cc4c(cc3C(O)C(CO)C2CO)OCO4)cc(OC)c1OC` (stereo not given), which growth is on record?
**A.** Its growth is -4.31% (active).

**Q.** How did the growth turn out when `COc1ccc(-c2nsc3c2NC(=O)CC3c2ccc(Cl)cc2)cc1` (stereo not given) was run?
**A.** The growth was 91.2% (inactive).

**Q.** `CCN(CC)CCOC(=O)c1ccc(N=Nc2ccc(O)c(OC)c2)cc1` was tested. Which growth did it give?
**A.** The growth was 89.3% (inactive).

**Q.** For `Cc1ccc(/C=C2\CN(Cc3cn(CCNc4ccnc5cc(Cl)ccc45)nn3)C/C(=C\c3ccc(C)cc3)C2=O)cc1`, which growth is on record?
**A.** Its growth is 18.1% (inactive).

**Q.** `COc1cccc(C(=O)NNc2nc(N3CCN(C4CCCCC4)CC3)nc(N3CCN(C(c4ccccc4)c4ccccc4)CC3)n2)c1` was tested. Which growth did it give?
**A.** The growth was 63.6% (inactive).

**Q.** For `C=CCOc1ccc2c(c1)CC[C@@H]1[C@@H]2CC[C@]2(C)C(=O)/C(=N/O)C[C@@H]12`, which growth is on record?
**A.** The growth was 18.9% (inactive).

**Q.** For `Cc1cc(/C=C2\SC(=Nc3ccccc3)N(C3CCCC3)C2=O)c(C)n1-c1ccc(Cl)cc1`, which growth is on record?
**A.** Its growth is -51.3% (active).

**Q.** How did the growth turn out when `COc1ccc(Cn2cc3c(c2-c2ccccc2)CC(C)(C)c2cnoc2-3)cc1` was run?
**A.** The growth was 13.1% (inactive).

**Q.** With `O=C(OCC1OC(n2cc(C(F)(F)F)c(=O)[nH]c2=O)CC1OC(=O)c1ccc([N+](=O)[O-])cc1)c1ccc([N+](=O)[O-])cc1` (stereo not given) as the compound, how does the growth read?
**A.** The growth was 90.8% (inactive).

**Q.** Which growth does the source give for `CC(C)/C=N/NC(N)=S` here?
**A.** The growth was 81.3% (inactive).

**Q.** How did the growth turn out when `COc1ccc(C2=Cc3ccc(OC(C)=O)cc3OC2)cc1` was run?
**A.** The growth was 107% (inactive).

**Q.** `C[C@]12CC[C@H]3[C@@H](CC=C4C[C@@H](O)CC[C@@]43C)[C@@H]1CC[C@@H]2C(=O)C/C=N/O` was tested. Which growth did it give?
**A.** Its growth is 85.4% (inactive).

**Q.** Which growth does the source give for `C#CCNCCCN1C(=O)c2ccc3c4c(ccc(c24)C1=O)C(=O)N(CCCNCC#C)C3=O` here?
**A.** Its growth is -98.7% (active).

**Q.** How did the growth turn out when `COc1ccc(-c2nnc(N3CCN(C(=O)CN4CCN(c5ccc(Cl)cc5)CC4)CC3)nc2-c2ccc(OC)cc2)cc1` was run?
**A.** Its growth is 81.4% (inactive).

**Q.** `N=C(N)c1ccc(-c2ccc(-c3ccccc3)s2)s1` was tested. Which growth did it give?
**A.** Its growth is -6.07% (active).

**Q.** `COc1c(C)c(C)c(OC)c2c1[nH]c(=O)c1c3cccnc3cn21` was tested. Which growth did it give?
**A.** The growth was 106% (inactive).

**Q.** How did the growth turn out when `CCOC(=O)c1c(Cl)c2c(n1Cc1cccc(OC)c1)-c1oncc1CC2` was run?
**A.** Its growth is -11.7% (active).

**Q.** How did the growth turn out when `NS(=O)(=O)c1ccc(N2N=C(c3ccc(-c4ccccc4)cc3)CC2c2ccc(Cl)cc2)cc1` (stereo not given) was run?
**A.** The growth was 99.8% (inactive).

**Q.** `Nc1ccccc1NC(=O)CCCCCCC(=O)Nc1ccc2c(c1)/C(=C/c1ccc[nH]1)C(=O)N2` was tested. Which growth did it give?
**A.** Its growth is -2.9% (active).

**Q.** For `Cn1c([N+](=O)[O-])cnc1C=C1C(=O)c2ccccc2C1=O`, which growth is on record?
**A.** Its growth is 51% (inactive).

**Q.** Which growth does the source give for `O=C(N/N=c1/ccoc2cccnc12)N1CCN(c2ncccn2)CC1` here?
**A.** Its growth is 70.7% (inactive).
